Laboratory results published in PubChem BioAssay (NCATS).
Activity calls are given as the source filed them. The rule behind the calls is not given here.
Potency is the fitted concentration of half-maximal effect.

Each compound was assayed on HIV-1 nucleocapsid protein NCp7 (binding to TG oligonucleotide) (assay: HIV Nucleocapsid (AID 346;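 note: potency is for inhibitors that block NC binding and lower polarization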)). Conditions: HIV-1 NC / fluorescein-TGTGTGTG probe, fluorescence polarization.
Procedure, shortened: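 HIV-1 NC (100 nM) binding to fluorescein-labelled ssDNA TG4xF (10 nM) in Hepes pH 7.5, 250mM NaCl, 1uM ZnCl2, TCEP and 2-mercaptoethanol; compounds pin-transferred, 1 hr room temperature, fluorescence polarization read on CCD imager.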
For `CN(C)c1ccc(-c2cc(Nc3ccc(F)cc3)ncn2)cc1`, the Potency was > 20 µM (inactive). `O=C(c1cnccn1)N1CCC[C@@]2(CCN(c3ncccn3)C2)C1` was tested, and the Potency was > 20 µM (inactive). In the case of `Cc1nc2cnc(N3CCNCC3)nc2n(CCc2ccccc2)c1=O`, the Potency is reported as > 4 µM (inactive). For `Clc1ccccc1-c1cc(NCc2cccnc2)ncn1`, the Potency was > 20 µM (inactive). With `Cc1cccc(CNc2ncncc2-c2ccccc2C)c1` the Potency was > 20 µM (inactive). For `CN(C)C(=O)c1ccc(-c2nccc(-n3ccnc3)n2)cc1`, the Potency was > 20 µM (inactive). For `O=c1c(-c2ccc(F)cc2)nc2cnc(Oc3cccc(Cl)c3)nc2n1C[C@H]1CCCO1`, the Potency was > 20 µM (inactive). For `CN(C)c1ccc(-c2nc(N(C)C)c3ccccc3n2)cc1`, the Potency was > 20 µM (inactive). `COc1cccc(Cn2c(=O)c(-c3cc(F)cc(F)c3)nc3cnc(N(C)C)nc32)c1` was tested, and the Potency was > 4 µM (inactive). `CN(C)c1ccc(-c2ccc3ncnc(NCc4ccccc4)c3c2)cc1` was tested, and the Potency was > 20 µM (inactive). With `CN(C)c1ncc2nc(-c3ccc(F)cc3)c(=O)n(-c3ccccc3)c2n1` the Potency was > 20 µM (inactive). With `COc1ncc2nc(-c3cn(C)c4ccccc34)c(=O)n(-c3ccccc3)c2n1` the Potency was > 20 µM (inactive). With `CCNc1ncc2nc(-c3ccccc3)c(=O)n(CCc3ccccc3)c2n1` the Potency was > 4 µM (inactive). For `CC(=O)N1CCC2(CCCN(C(=O)Nc3cccc(F)c3)C2)CC1`, the Potency was > 20 µM (inactive). For `Cc1noc(C)c1-c1cc(NC2CC2)ncn1`, the Potency was > 20 µM (inactive). For `COc1ncc2ncc(=O)n(CCC#N)c2n1`, the Potency was > 20 µM (inactive). For `CN1CCN(c2ncc3nc(-c4cccs4)c(=O)n(Cc4cccs4)c3n2)CC1`, the Potency was > 20 µM (inactive). `O=S(=O)(c1ccccc1)N1CCC2(CCN(C(c3ccccc3)c3ccccc3)CC2)CC1` was tested, and the Potency was > 20 µM (inactive). In the case of `COc1ccccc1CNc1nc(-c2ccccc2CN(C)C)nc2ccccc12`, the Potency is reported as > 20 µM (inactive). With `COc1ccc(Oc2ncc3nc(-c4ccc(OC)cc4)c(=O)n(CCC#N)c3n2)cc1` the Potency was > 20 µM (inactive). In the case of `CN(C)c1ccc(-c2cc(NCc3cccnc3)ncn2)cc1`, the Potency is reported as > 20 µM (inactive). `CNc1ncnc2ccc(-c3ccc4c(c3)OCO4)cc12` was tested, and the Potency was > 20 µM (inactive). `COc1ccccc1CNc1cc(-c2c(C)noc2C)ncn1` was tested, and the Potency was > 20 µM (inactive). With `Cn1cc(-c2nc3cnc(N4CCNCC4)nc3n(CCC#N)c2=O)c2ccccc21` the Potency was > 20 µM (inactive). With `COC(=O)N1CCC2(CCCN(Cc3nccs3)C2)CC1` the Potency was > 20 µM (inactive). In the case of `CN(C)c1ncc2nc(-c3cccc(C#N)c3)c(=O)n(C[C@H]3CCCO3)c2n1`, the Potency is reported as > 20 µM (inactive). In the case of `O=C(c1cnccn1)N1CCC[C@@]2(CCN(c3ccccn3)C2)C1`, the Potency is reported as > 20 µM (inactive). With `CN(Cc1ccco1)c1ncncc1-c1ccccc1C(F)(F)F` the Potency was > 20 µM (inactive). With `O=c1cnc2cnc(Nc3ccccc3)nc2n1CCc1ccccc1` the Potency was > 20 µM (inactive). For `Cn1c(=O)c(-c2cccc(Cl)c2)nc2cncnc21`, the Potency was > 20 µM (inactive). In the case of `Cc1noc(C)c1C(=O)N1CCC2(CCCN(C(=O)Nc3cccc(F)c3)C2)CC1`, the Potency is reported as > 20 µM (inactive). For `c1ccc(Nc2ncnc3ccc(-c4cccnc4)cc23)cc1`, the Potency was > 20 µM (inactive). In the case of `Cc1cnc(CNc2ncnc3ccc(-c4ccccc4CN(C)C)cc23)cn1`, the Potency is reported as > 20 µM (inactive). `COc1cccc(Cn2c(=O)c(-c3cc(F)cc(F)c3)nc3cnc(N4CCN(C)CC4)nc32)c1` was tested, and the Potency was > 20 µM (inactive). For `CNc1nc(-c2ccccc2CN(C)C)nc2ccccc12`, the Potency was > 20 µM (inactive). `Cc1noc(C)c1-c1cc(NCc2cccs2)ncn1` was tested, and the Potency was > 20 µM (inactive). With `COc1ccc(C(=O)N2CCC3(CC2)CCN(c2ccccn2)CC3)cc1` the Potency was > 20 µM (inactive). In the case of `O=C(Nc1cccc(F)c1)N1CC[C@@]2(CCCN(C(=O)c3cc(C(F)(F)F)cc(C(F)(F)F)c3)C2)C1`, the Potency is reported as > 20 µM (inactive). For `COc1ccc(Oc2ncc3nc(-c4cc(F)cc(F)c4)c(=O)n(C)c3n2)cc1`, the Potency was > 20 µM (inactive). `CS(=O)(=O)N1CCC2(CCN(c3cccc(-c4ccccc4)c3)CC2)CC1` was tested, and the Potency was > 20 µM (inactive).
